Results as given in PubChem BioAssay (NCATS).
Several values for one entry are separate records, joined by “and”; a condition that tells them apart may be missing. Identical values can stand only once. Records with an inconclusive call do not appear. Activity calls are given as the source filed them. Unless noted, calls follow the shape of the dose curve; as a rule, active = well fitted curve in either direction with a large enough effect (not every such curve was filed as active); inconclusive = small, poorly fitted or top-dose-only effect, or another doubt; inactive = flat fitted curve, though single readings scatter.

Tests used:
[1] = target: Glucocorticoid receptor (Homo sapiens) (UniProt P04150); experiment: GR-GFP Redistribution (AID 450;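 active = compounds whose dose series gives a full or clear partial fitted curve of increased nuclear translocation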; also: potency is read from the fitted curve at half-maximal effect); details: U2OS GR-GFP nuclear translocation, laser cytometry, 2 h
Glucocorticoid receptor (Homo sapiens), sequence (P04150 whole entry, looked up, the tested form may be a part): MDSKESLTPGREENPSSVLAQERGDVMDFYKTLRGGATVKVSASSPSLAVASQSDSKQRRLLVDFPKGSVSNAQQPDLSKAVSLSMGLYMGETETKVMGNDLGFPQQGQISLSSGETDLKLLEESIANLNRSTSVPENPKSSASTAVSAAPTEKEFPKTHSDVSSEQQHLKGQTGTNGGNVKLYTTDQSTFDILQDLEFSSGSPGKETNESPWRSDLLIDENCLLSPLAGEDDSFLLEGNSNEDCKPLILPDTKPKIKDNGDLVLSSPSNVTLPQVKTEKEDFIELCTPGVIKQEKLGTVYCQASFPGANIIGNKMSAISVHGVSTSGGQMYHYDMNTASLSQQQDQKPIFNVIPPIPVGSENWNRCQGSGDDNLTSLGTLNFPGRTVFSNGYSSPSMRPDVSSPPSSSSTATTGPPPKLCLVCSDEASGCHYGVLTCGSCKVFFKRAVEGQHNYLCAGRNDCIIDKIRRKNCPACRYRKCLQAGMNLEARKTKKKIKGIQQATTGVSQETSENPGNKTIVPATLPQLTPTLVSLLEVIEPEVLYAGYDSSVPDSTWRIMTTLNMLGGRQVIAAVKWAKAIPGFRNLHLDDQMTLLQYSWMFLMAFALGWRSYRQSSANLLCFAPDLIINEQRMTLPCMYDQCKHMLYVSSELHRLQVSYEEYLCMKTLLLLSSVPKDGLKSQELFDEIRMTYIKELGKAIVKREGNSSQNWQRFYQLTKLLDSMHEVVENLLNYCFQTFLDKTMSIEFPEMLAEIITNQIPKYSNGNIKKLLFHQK

[2] = target: Glucocorticoid receptor (Homo sapiens) (UniProt P04150); experiment: GR-EFC Redistribution (AID 451; calls by dose curve; also: potency is read from the fitted curve at half-maximal effect); details: CHO-K1 GR-EFC translocation, beta-gal luminescence, 2 h
Procedure, shortened: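 CHO-K1 cells expressing nuclear EA and GR-ED fragments of b-gal; compounds titrated up to 46 uM final, 2 h at 37 C. GR nuclear translocation read as complemented b-gal luminescence after 1 h RT detection.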

[3] = target: Mitogen-activated protein kinase 10 (Mus musculus) (UniProt Q61831); experiment: JNK3 AlphaScreen Assay (AID 530); details: JNK3 lysate, c-Jun phosphorylation; series mostly up to 57.1 µM;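 also: kinase came from lysate of stimulated human HepG2 cells; signal reports phosphorylation of biotinylated GST-cJun 1-79 at Ser73 with 10 µM ATP; % is scaled to controls: 0 for no effect and ±100 for the full control effect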
Procedure, shortened: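 Activity was read by AlphaScreen after JNK3-containing HepG2 lysate (cytokine pre-activated) phosphorylated biotinylated GST-cJun with 10 uM ATP at room temperature. Phospho-Ser73 cJun antibody with Protein-A acceptor beads provided detection.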

[4] = AP1 Signaling Pathway (AID 357); details: ME-180 AP-1-bla reporter, EGF-induced, beta-lactamase ratio, 5 h; series mostly up to 17.2 µM;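 also: ME-180 reporter cells stimulated with EGF at its EC50 level; % is scaled to controls: 0 for no effect and ±100 for the full control effect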
Procedure, shortened: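 Read-out was the 460nm/530nm emission ratio (excitation 405nm) after CCF4 loading for 2.5 hours at room temperature. Cells carried an AP-1-driven beta-lactamase reporter, were stimulated with EC50 EGF plus compound for 5 hours, and AC50 values came from titrations.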

[5] = NFAT Signaling Pathway (AID 444); details: Jurkat NFAT-bla M1, carbachol, beta-lactamase ratio, 5 h;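 also: carbachol stimulus at about its EC50 of 1 µM final; % is scaled to controls: 0 for no effect and ±100 for the full control effect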
Procedure, shortened: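 Jurkat cells with NFAT-driven β-lactamase reporter and co-expressed M1 receptor, stimulated with carbachol (final 1 uM, ~EC50), compound titration, 5 h at 37 °C. CCF4 loaded 1 h at RT; 460/530 nm ratio gave %activity and AC50.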

[6] = Stat Signaling Pathway (AID 446); details: ME-180 (cervical carcinoma) SIE beta-lactamase reporter, IL-6 stimulated, 5 h; series mostly up to 17.2 µM;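 also: ME-180 cervical cancer cells given 40 pM IL-6 alongside compound; SIE-controlled beta-lactamase reporter measured as 460/530 nm FRET emission ratio; % is scaled to controls: 0 for no effect and ±100 for the full control effect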
Procedure, shortened: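 Normalization used AC90 stimulation (300 pM IL-6) and AC90 inhibition (125 nM pan-JAK inhibitor at 40 pM IL-6). The underlying signal is SIE-driven beta-lactamase in ME-180 cells after 5 h IL-6 exposure with compound.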

[7] = Cell Viability - BJ (AID 421; calls by dose curve;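 also: potency is read from the fitted curve at half-maximal effect; cells exposed to compound for 40 hours at 37 °C before readout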); details: BJ fibroblast viability, qHTS
Procedure, shortened: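 Normal human BJ foreskin fibroblasts, 1500/well in complete medium, treated 40 hr at 37 °C. Cellular ATP by CellTiter-Glo luminescence; normalized to DMSO and 100 uM tamoxifen, AC50 from Hill fit.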

[8] = Cell Viability - Hek293 (AID 427;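 active = compounds whose dose-response curve shows a full or clear partial loss of cell viability, called from curve shape rather than a numeric limit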;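 also: potency is read from the fitted curve at half-maximal effect; cells exposed to compound for 40 hours at 37 °C before reading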); details: qHTS
Procedure, shortened: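 HEK293 cells in complete medium were exposed to compound for 40 hr at 37 °C, then cellular ATP was read by CellTiter-Glo luminescence. Data were normalized to DMSO (basal) and 100 uM tamoxifen (100% inhibition), and AC50 came from Hill fits.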

[9] = Cell Viability - HepG2 (AID 433; calls by dose curve;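 also: potency is read from the fitted curve at half-maximal effect; potency for ATP loss meaning cytotoxicity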); details: qHTS
Procedure, shortened: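 HepG2 hepatocellular carcinoma cells (1500/well) were treated with compounds for 40 h at 37 °C in complete medium; intracellular ATP was read by CellTiter-Glo luminescence. Data were normalized to DMSO and 100 uM tamoxifen, and AC50 came from Hill fits.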

[10] = Cell Viability - MRC5 (AID 434; calls by dose curve;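 also: potency is read from the fitted curve at half-maximal effect; potency reflects cytotoxicity seen as loss of intracellular ATP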); details: MRC5 lung fibroblast viability, qHTS
Procedure, shortened: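 ATP luminescence read-out (CellTiter-Glo, 20 min RT) after 40 hr, 37 °C compound exposure of 1500 MRC5 cells/well. Data normalized to DMSO (basal) and 100 uM tamoxifen (100% inhibition); AC50 from standard Hill equation.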

[11] = Cell Viability - SK-N-SH (AID 435; calls by dose curve; also: potency is read from the fitted curve at half-maximal effect); details: SK-N-SH neuroblastoma cell viability qHTS
Procedure, shortened: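 SK-N-SH human neuroblastoma cells (1500/well) were exposed to compounds in complete medium for 40 h at 37 °C, and intracellular ATP was then measured by CellTiter-Glo luminescence. AC50 was taken from Hill fits, normalized to DMSO and 100 uM tamoxifen.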

[12] = Cell Viability - N2a (AID 540; active = well fitted curve in the direction sought with a large enough effect; an effect the other way counts as inactive or inconclusive; also: nearly all actives have a fitted effect of over 45% in size; also: potency is read from the fitted curve at half-maximal effect;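 as to activity change, negative = cytotoxicity: plate controls were DMSO alone for no effect and tamoxifen control for full effect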); details: N2a mouse neuroblastoma cell viability; activity change, negative = cytotoxicity: at 92.2 µM (top of the series)
Procedure, shortened: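 CellTiter-Glo ATP luminescence, read 20 min after reagent at room temperature, reported viability following 40 h compound treatment at 37 °C. N2a mouse neuroblastoma cells seeded 1500/well; Hill equation gave AC50.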

[13] = Cell Viability - HUV-EC-C (AID 542; active = well fitted curve in the direction sought with a large enough effect; an effect the other way counts as inactive or inconclusive; also: nearly all actives have a fitted effect of over 35% in size; also: potency is read from the fitted curve at half-maximal effect); details: HUV-EC-C endothelial cell viability, qHTS; series mostly up to 92.2 µM
Procedure, shortened: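 CellTiter-Glo luminescence measured ATP loss in HUV-EC-C cells (1000/well) after 40 hr compound exposure at 37 °C, in complete culture medium. Concentration-response data were Hill-fitted to give AC50.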

[14] = Cell Viability - H-4-II-E (AID 543; active = well fitted curve in the direction sought with a large enough effect; an effect the other way counts as inactive or inconclusive; also: nearly all actives have a fitted effect of over 35% in size; also: potency is read from the fitted curve at half-maximal effect); details: H-4-II-E rat hepatoma viability; series mostly up to 92.2 µM
Procedure, shortened: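 CellTiter-Glo luminescence (intracellular ATP) measured after 40 h compound exposure at 37 °C in H-4-II-E rat hepatoma cells seeded at 1500/well. Values are AC50s fitted with the standard Hill equation.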

[15] = Cell Viability - Renal Proximal Tubule (AID 545; active = well fitted curve in the direction sought with a large enough effect; an effect the other way counts as inactive or inconclusive; also: nearly all actives have a fitted effect of over 40% in size; also: potency is read from the fitted curve at half-maximal effect;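 as to activity change, negative = cytotoxicity: 0% = DMSO only and -100% = 100 µM tamoxifen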); details: renal proximal tubule cells viability; series mostly up to 91.7 µM
Procedure, shortened: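 Primary rat renal proximal tubule cells (1000/well) were treated with compounds for 40 hr at 37 °C in complete medium. Intracellular ATP was measured by CellTiter-Glo luminescence, and AC50 values came from Hill-equation fits of concentration-response data.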

[16] = Cell Viability - Mesenchymal (AID 546; active = well fitted curve in the direction sought with a large enough effect; an effect the other way counts as inactive or inconclusive;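 also: cells exposed to compound for 40 hours before reading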; also: potency is read from the fitted curve at half-maximal effect;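 as to activity change, negative = cytotoxicity: 0% = DMSO only and -100% = 100 µM tamoxifen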); details: mesenchymal cells viability, qHTS; activity change, negative = cytotoxicity: at 91.7 µM (top of the series)
Procedure, shortened: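 Human renal mesenchymal cells (glomerulus-derived), 1000 cells/well, 5 hr 37 °C pre-incubation; compound 40 hr, 37 °C; CellTiter-Glo, 20 min RT; luminescence; AC50 via Hill equation.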

[17] = target: Cytochrome P450 1A2 (Homo sapiens) (UniProt P05177); experiment: p450-cyp1a2 (AID 410; calls by dose curve;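 also: -100% = full effect of reference inhibitor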); details: recombinant CYP1A2, luciferin-ME demethylation, luminescence; series mostly up to 25.6 µM
Cytochrome P450 1A2 (Homo sapiens), sequence (P05177 whole entry, looked up): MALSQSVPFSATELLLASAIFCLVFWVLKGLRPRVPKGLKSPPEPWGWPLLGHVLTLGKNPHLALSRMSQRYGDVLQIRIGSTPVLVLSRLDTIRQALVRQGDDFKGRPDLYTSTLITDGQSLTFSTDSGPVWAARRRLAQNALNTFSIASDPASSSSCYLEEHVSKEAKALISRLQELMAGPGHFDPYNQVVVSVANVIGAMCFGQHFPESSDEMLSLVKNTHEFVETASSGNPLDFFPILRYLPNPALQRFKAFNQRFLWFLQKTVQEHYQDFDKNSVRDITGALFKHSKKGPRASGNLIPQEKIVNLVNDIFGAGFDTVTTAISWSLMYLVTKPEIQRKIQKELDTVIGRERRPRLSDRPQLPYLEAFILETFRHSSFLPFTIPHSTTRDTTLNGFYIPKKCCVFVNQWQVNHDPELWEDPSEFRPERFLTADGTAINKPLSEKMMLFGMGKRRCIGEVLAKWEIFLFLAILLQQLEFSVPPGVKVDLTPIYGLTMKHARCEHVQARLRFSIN
Procedure, shortened: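 Luminescent demethylation readout: Luciferin-ME (100uM, equal to Km) turned over by 20nM CYP1A2 for 60 min at room temperature after NADPH regeneration addition, following 10 min compound preincubation. Normalization used 57 uM furafylline as full inhibition.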

[18] = Cell Viability - Jurkat (AID 426;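 active = dose-dependent loss of cell ATP signal giving a full or clear fitted curve, ranked by lower potency value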; also: potency is read from the fitted curve at half-maximal effect); details: qHTS
Procedure, shortened: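 Cytotoxicity taken as drop in cellular ATP (CellTiter-Glo luminescence, 20 min room temperature) after 40 hr, 37C treatment of 5000 Jurkat Clone E6-1 cells per well; concentration-response fitted with Hill equation for AC50.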

[19] = Cell Viability - SH-SY5Y (AID 544; active = well fitted curve in the direction sought with a large enough effect; an effect the other way counts as inactive or inconclusive; also: potency is read from the fitted curve at half-maximal effect; nearly all actives have a fitted effect of over 55% in size); details: SH-SY5Y neuroblastoma cell viability; series mostly up to 92.2 µM
Procedure, shortened: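 Cytotoxicity measured via ATP-dependent luciferase luminescence (CellTiter-Glo) following 40 h, 37 °C exposure of 1500 SH-SY5Y cells per well. Concentration-response data were fitted with the standard Hill equation to give AC50.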

[20] = Cell Viability - NIH 3T3 (AID 541; active = well fitted curve in the direction sought with a large enough effect; an effect the other way counts as inactive or inconclusive;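 also: plate controls were DMSO alone for no effect and tamoxifen positive control for full effect; nearly all actives have a fitted effect of over 25% in size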); details: NIH 3T3 cell viability, qHTS; activity change, negative = cytotoxicity: at 92.2 µM (top of the series)
Procedure, shortened: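 Intracellular ATP (CellTiter-Glo luminescence, 20 min at room temperature) measured after 40 hr compound exposure at 37 °C of 1000 NIH 3T3 mouse fibroblasts/well in complete medium; AC50 derived by Hill-equation modelling of qHTS concentration-response curves.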

O=C1NCN(c2ccccc2)C12CCN(CCCOc1ccc(F)cc1)CC2
inactive: Potency [1] > 46 µM | Potency [2] > 46 µM | outcome [3]

COc1ccc(CN2CCNCC2)c(OC)c1OC
inactive: outcome [4] | activity change, negative = inhibition ([5]; at 17.2 µM (top of the series)) -8.2% | outcome [6] | Potency [1] > 20.6 µM | Potency [2] > 20.6 µM | outcome [3]

CNC(=O)Oc1cccc2ccccc12
inactive: Potency [7] > 92 µM | Potency [8] > 92 µM | Potency [9] > 92 µM | Potency [10] > 92 µM | Potency [11] > 92 µM | outcome [3] | Potency [12] | Potency [13] | Potency [14] | Potency [15] | Potency [16]

NC(=O)CN1CCCC1=O
inactive: outcome [4] | Potency [17] | activity change, negative = inhibition ([5]; at 17.2 µM (top of the series)) -0.917% | activity change, negative = inhibition ([5]; at 38 µM (top of the series)) 1.7% | outcome [6] | Potency [1] > 46 µM and > 20.6 µM | Potency [2] > 46 µM and > 20.6 µM | outcome [3]

C[N+]1(C)[C@@H]2CC[C@H]1CC(OC(=O)C(CO)c1ccccc1)C2 (stereo partly specified)
active: activity change, negative = inhibition ([5]; at 17.2 µM (top of the series)) -95.4% and -94.2%
inactive: outcome [4] | outcome [6] | Potency [1] > 20.6 µM

Cc1ccc(O)cc1
inactive: outcome [3]

OC(c1ccccc1)(c1ccccc1)C1CCNCC1
inactive: outcome [4] | Potency [17] | outcome [6] | Potency [1] > 20.6 µM | Potency [2] > 20.6 µM | outcome [3]

O=C(CCCN1CCC(n2c(=O)[nH]c3ccccc32)CC1)c1ccc(F)cc1
inactive: outcome [4] | Potency [17] | outcome [6] | Potency [1] > 20.6 µM | Potency [2] > 20.6 µM | outcome [3]

C[C@H](N)[C@H](O)c1ccc(O)c(O)c1
inactive: outcome [4] | Potency [17] | activity change, negative = inhibition ([5]; at 17.2 µM (top of the series)) -6.73% | activity change, negative = inhibition ([5]; at 38 µM (top of the series)) 1.06% | outcome [6] | outcome [3]

CN(C)C(=S)SSC(=S)N(C)C
inactive: outcome [3]
active: Potency [18] 12.5 µM | Potency [8] 14.5 µM | Potency [9] 66.9 µM | Potency [10] 13.2 µM | Potency [11] 8.36 µM | Potency [12] 5.01 µM | Potency [13] 15.8 µM | Potency [14] 3.98 µM | Potency [19] 0.0158 µM | Potency [15] 20 µM | activity change, negative = cytotoxicity [16] -103%

O=C(CCl)c1ccc(Cl)cc1Cl
inactive: outcome [3]
active: Potency [7] 47.1 µM | Potency [18] 0.345 µM | Potency [9] 47.9 µM | Potency [11] 9.56 µM | Potency [12] 31.6 µM | activity change, negative = cytotoxicity [20] -145% | Potency [14] 10 µM | Potency [19] 1.26 µM | Potency [16] 31.6 µM

CCC(=O)O[C@H]1CC[C@H]2[C@@H]3CCC4=CC(=O)CC[C@]4(C)[C@H]3CC[C@]12C
inactive: outcome [4] | Potency [17] | outcome [6] | Potency [1] > 20.6 µM | Potency [2] > 20.6 µM | outcome [3]

COC(=O)C1=CCCN(C)C1
inactive: outcome [4] | Potency [17] | outcome [6] | Potency [1] > 46 µM and > 20.6 µM | Potency [2] > 46 µM and > 20.6 µM | outcome [3]

O=C(O)c1nn(Cc2ccc(Cl)cc2Cl)c2ccccc12
inactive: outcome [4] | Potency [17] | activity change, negative = inhibition ([5]; at 38 µM (top of the series)) -9.69% | Potency [1] > 46 µM | Potency [2] > 46 µM | outcome [3]
